Data on nine compounds can be found in PubChem BioAssay (Tox21).

Inconclusive results are not listed. Activity calls are given as the source filed them. Unless noted, the call rests on the fitted dose curve; in most records, active means well fitted curve in the direction sought with a large enough effect in the repeat runs; inconclusive means weak or mixed curves; inactive means no such curve, though single readings can be large; an effect the other way counts as inactive or inconclusive.

Test [1] is described as follows: qHTS assay to identify aromatase inhibitors - cell viability counter screen (AID 743084;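 further: cells stimulated with testosterone during compound exposure; nearly all actives have a fitted effect of over 55% in size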). (In general: qHTS replaces the single test concentration by a dilution series.)
In test [2] the target is Aryl hydrocarbon receptor (Homo sapiens) (UniProt P35869). The test is described as follows: qHTS assay to identify small molecule that activate the aryl hydrocarbon receptor (AhR) signaling pathway (AID 743085).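 Further: HG2L7.5c1 human HepG2 liver cells with stably integrated DRE-driven firefly reporter; series mostly up to about 70 µM; nearly all actives have a fitted effect of over 15% in size.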 The gist of the method:
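Reporter assay in engineered HepG2 line HG2L7.5c1, whose plasmid carries twenty dioxin responsive elements upstream of firefly luciferase. Treatment lasted 24 h at 37C; ONE-Glo luminescence gauged induction.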

The nature of test [3]: qHTS assay to identify small molecule that activate the aryl hydrocarbon receptor (AhR) signaling pathway - cell viability counter screen (AID 743086).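 Further: HepG2 liver cells carrying the AhR DRE luciferase reporter; series mostly up to about 70 µM; nearly all actives have a fitted effect of over 45% in size.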 The procedure, abridged:
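HepG2-AhR-luc (HG2L7.5c1) cells, 4000/well, were preincubated 5 h at 37C, exposed to compound in qHTS format for 24 hr at 37C, then given CellTiter-Fluor for 30 min; viability was read as fluorescence in the reporter wells.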

Test [4] deals with Peroxisome proliferator-activated receptor gamma (Homo sapiens) (UniProt P37231). The test can be described thus: qHTS assay to identify small molecule agonists of the peroxisome proliferator-activated receptor gamma (PPARg) signaling pathway (AID 743094; active means well fitted activation curve with a large enough effect in the signal ratio in the repeat runs, not every such curve was filed as active; the % refers to the signal ratio). The gist of the method: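 HEK293H PPARg-bla cells, 5 h settle at 37C/5% CO2; compound (DMSO) 17 h, 37C; B/G FRET substrate 1 h RT; fluorescence intensity read-out. qHTS format.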

Test [5] is described as follows: qHTS assay to identify small molecule antagonists of the peroxisome proliferator-activated receptor gamma (PPARg) signaling pathway - cell viability counter screen (AID 743194). Further: nearly all actives have a fitted effect of over 55% in size. The procedure, abridged:
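PPARg-UAS-bla HEK293H cells were plated, rested 5 h at 37 C, then treated with compounds plus rosiglitazone (50 nM final) for 17 h at 37 C; viability was then read by CellTiter-Glo luminescence after 30 min at room temperature.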

Test [6] is described as follows: qHTS assay for small molecule agonists of the antioxidant response element (ARE) signaling pathway (AID 743202; active means well fitted activation curve with a large enough effect in the signal ratio in the repeat runs, not every such curve was filed as active; the % refers to the signal ratio; further: potency means the concentration at half of the fitted maximal effect). The procedure, abridged:
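Steps: seed ARE-bla HepG2 cells (2,000/well); incubate 5 h at 37 C; add compounds by pin tool; incubate 16 h at 37 C; add FRET substrate; read fluorescence after 2 h at RT.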

Test [7] is described as follows: qHTS assay for small molecule agonists of the antioxidant response element (ARE) signaling pathway - cell viability counter screen (AID 743203; calls by dose curve; further: nearly all actives have a fitted effect of over 55% in size). The procedure, abridged:
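Luminescence read-out (CellTiter-Glo, 30 min at room temperature) measured cell viability in the same wells as the ARE beta-lactamase reporter. HepG2 ARE-bla cells were treated with compounds for 16 hrs at 37C/5% CO2.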

Test [8] is described as follows: qHTS assay for small molecule activators of the heat shock response signaling pathway - cell viability counter screen (AID 743209). Further: nearly all actives have a fitted effect of over 50% in size. The procedure, abridged: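 HSE-bla HeLa; 1500 cells/well; overnight 37 C, 5% CO2; compound 5 h 37 C; LiveBLAzer B/G substrate 2.5 h RT; CellTiter-Glo 30 min RT; luminescence.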
Test [9] is described as follows: qHTS assay to identify small molecule agonists of the peroxisome proliferator-activated receptor delta (PPARd) signaling pathway - cell viability counter screen (AID 743211). Further: nearly all actives have a fitted effect of over 55% in size. The procedure, abridged:
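Multiplexed format: after the 2 h room-temperature LiveBLAzer B/G FRET step, CellTiter-Glo was added to the same wells. Luminescence after 30 min gave cell viability; compound exposure was 17 h at 37C.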

For test [10], the target named is Peroxisome proliferator-activated receptor delta (Homo sapiens) (UniProt Q03181). The test is described as follows: qHTS assay to identify small molecule agonists of the peroxisome proliferator-activated receptor delta (PPARd) signaling pathway (AID 743212; calls by dose curve). The gist of the method:
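Cells expressing a UAS-driven beta-lactamase reporter (PPARd-bla HEK293H) were given test compounds after a 5 h settle and kept at 37 C. Reporter activity was then measured as FRET fluorescence using LiveBLAzer B/G substrate.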

Test [11] in a line: qHTS assay to identify small molecule antagonists of the peroxisome proliferator-activated receptor delta (PPARd) signaling pathway - cell viability counter screen (AID 743213). Further: nearly all actives have a fitted effect of over 50% in size. The procedure, abridged: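 PPARd-bla HEK293H cells (3000/well) got compound plus 300 nM L165041 agonist for 17 h at 37 C. Viability in the same wells came from CellTiter-Glo luminescence after 30 min at room temperature.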

The target of test [12] is Peroxisome proliferator-activated receptor delta (Homo sapiens) (UniProt Q03181). The test is described as follows: qHTS assay to identify small molecule antagonists of the peroxisome proliferator-activated receptor delta (PPARd) signaling pathway (AID 743215; active means well fitted inhibition curve with a large enough effect in the signal ratio in the repeat runs, not every such curve was filed as active; the % refers to the signal ratio;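 further: cells stimulated with agonist L165041 at 300 nM final during compound exposure; series mostly up to about 62 µM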). The gist of the method: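 HEK293H GeneBLAzer PPARd UAS-bla reporter cells; cpd + L165041 300 nM final, 17 h 37 C; LiveBLAzer B/G FRET substrate 2 h RT; fluorescence intensity read-out. Antagonist mode.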

Test [13] concerns the target Bile acid receptor (Homo sapiens) (UniProt Q96RI1). The test can be described thus: qHTS assay to identify small molecule antagonists of the farnesoid-X-receptor (FXR) signaling pathway (AID 743217; active means well fitted inhibition curve with a large enough effect in the signal ratio in the repeat runs, not every such curve was filed as active; the % refers to the signal ratio). The procedure, abridged: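 Read-out: beta-lactamase FRET fluorescence (LiveBLAzer B/G substrate, 2 h, room temperature) in GeneBLAzer FXR-UAS-bla HEK 293T cells. Compounds were co-dosed with 50 uM chenodeoxycholic acid (final) and incubated 16 h at 37 °C.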

Test [14] in a line: qHTS assay to identify small molecule agonists of the farnesoid-X-receptor (FXR) signaling pathway - cell viability counter screen (AID 743218). Further: nearly all actives have a fitted effect of over 45% in size. The gist of the method: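 Luminescence from CellTiter-Glo, read after 30 min at RT, reports viability of GeneBLAzer FXR-UAS-bla HEK 293T cells treated 16 h with compounds in the wells used for the beta-lactamase reporter.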
Test [15] has as its target Bile acid receptor (Homo sapiens) (UniProt Q96RI1). The test is described as follows: qHTS assay to identify small molecule agonists of the farnesoid-X-receptor (FXR) signaling pathway (AID 743220; active means well fitted activation curve with a large enough effect in the signal ratio in the repeat runs, not every such curve was filed as active; the % refers to the signal ratio). The gist of the method: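 FXR-UAS-bla HEK 293T cells carrying a UAS-driven beta-lactamase reporter were plated for 5 h at 37C/5% CO2, then exposed to DMSO-dissolved Tox21 10K compounds for 16 h at 37C. A LiveBLAzer B/G FRET substrate was loaded for 2 h at room temperature before fluorescence reading.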

Test [16] is described as follows: qHTS assay to identify small molecule antagonists of the farnesoid-X-receptor (FXR) signaling pathway - cell viability counter screen (AID 743221; active means well fitted cell-killing curve with a large enough effect in the repeat runs, not every such curve was filed as active; further: nearly all actives have a fitted effect of over 50% in size). The procedure, abridged: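 CellTiter-Glo, 30 min RT, luminescence; same wells as the LiveBLAzer FRET read. Cells: FXR-UAS-bla HEK 293T. Treatment: compound with chenodeoxycholic acid 50 uM final, 16 h at 37 C.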
In test [17] the target is Vitamin D3 receptor (Homo sapiens) (UniProt P11473). The test is described as follows: qHTS assay to identify small molecule agonists of the vitamin D receptor (VDR) signaling pathway (AID 743222; calls by dose curve). The gist of the method:
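Beta-lactamase reporter readout (LiveBLAzer B/G FRET, 2 h RT) in VDR-bla cells after 16 h compound treatment at 37C, 5% CO2; cells pre-incubated 4 h before pin transfer of DMSO solutions.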

Test [18] shares this target. The test is described as follows: qHTS assay to identify small molecule antagonists of the vitamin D receptor (VDR) signaling pathway (AID 743223; active means well fitted inhibition curve with a large enough effect in the signal ratio in the repeat runs, not every such curve was filed as active; the % refers to the signal ratio). The procedure, abridged: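 After VDR-bla cells are plated and left 4 h at 37C, DMSO-dissolved compounds and 3 nM (final) calcitriol agonist are added. Incubation continues 16 h at 37C; FRET beta-lactamase substrate then develops 2 h at room temperature.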

Test [19] is described as follows: qHTS assay for small molecule activators of the heat shock response signaling pathway (AID 743210; active means well fitted activation curve with a large enough effect in the signal ratio in the repeat runs, with a control signal flat, not every such curve was filed as active; the % refers to the signal ratio;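 further: HeLa cells with beta-lactamase reporter driven by heat shock elements; series mostly up to about 63 µM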). The gist of the method:
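Activation of heat shock element-controlled beta-lactamase expression is measured in HeLa cells by LiveBLAzer FRET fluorescence, with compound exposure lasting 5 h at 37 C and substrate loading 2.5 h at room temperature.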

Chain of Bile acid receptor (Homo sapiens) (Q96RI1 whole entry, looked up): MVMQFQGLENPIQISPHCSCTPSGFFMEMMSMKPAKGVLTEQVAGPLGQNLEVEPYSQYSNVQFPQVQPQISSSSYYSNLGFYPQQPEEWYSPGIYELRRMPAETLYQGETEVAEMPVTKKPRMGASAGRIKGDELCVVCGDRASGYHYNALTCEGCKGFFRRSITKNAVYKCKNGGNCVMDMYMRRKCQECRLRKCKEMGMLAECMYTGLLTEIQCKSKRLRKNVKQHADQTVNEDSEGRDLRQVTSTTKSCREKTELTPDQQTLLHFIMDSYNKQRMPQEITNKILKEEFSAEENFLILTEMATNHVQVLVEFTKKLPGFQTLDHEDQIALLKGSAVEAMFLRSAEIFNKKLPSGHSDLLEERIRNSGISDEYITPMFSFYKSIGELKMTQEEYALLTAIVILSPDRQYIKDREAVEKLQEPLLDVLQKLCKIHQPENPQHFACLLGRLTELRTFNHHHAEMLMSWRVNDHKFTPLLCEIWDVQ
Chain of Aryl hydrocarbon receptor (Homo sapiens) (P35869 whole entry, looked up): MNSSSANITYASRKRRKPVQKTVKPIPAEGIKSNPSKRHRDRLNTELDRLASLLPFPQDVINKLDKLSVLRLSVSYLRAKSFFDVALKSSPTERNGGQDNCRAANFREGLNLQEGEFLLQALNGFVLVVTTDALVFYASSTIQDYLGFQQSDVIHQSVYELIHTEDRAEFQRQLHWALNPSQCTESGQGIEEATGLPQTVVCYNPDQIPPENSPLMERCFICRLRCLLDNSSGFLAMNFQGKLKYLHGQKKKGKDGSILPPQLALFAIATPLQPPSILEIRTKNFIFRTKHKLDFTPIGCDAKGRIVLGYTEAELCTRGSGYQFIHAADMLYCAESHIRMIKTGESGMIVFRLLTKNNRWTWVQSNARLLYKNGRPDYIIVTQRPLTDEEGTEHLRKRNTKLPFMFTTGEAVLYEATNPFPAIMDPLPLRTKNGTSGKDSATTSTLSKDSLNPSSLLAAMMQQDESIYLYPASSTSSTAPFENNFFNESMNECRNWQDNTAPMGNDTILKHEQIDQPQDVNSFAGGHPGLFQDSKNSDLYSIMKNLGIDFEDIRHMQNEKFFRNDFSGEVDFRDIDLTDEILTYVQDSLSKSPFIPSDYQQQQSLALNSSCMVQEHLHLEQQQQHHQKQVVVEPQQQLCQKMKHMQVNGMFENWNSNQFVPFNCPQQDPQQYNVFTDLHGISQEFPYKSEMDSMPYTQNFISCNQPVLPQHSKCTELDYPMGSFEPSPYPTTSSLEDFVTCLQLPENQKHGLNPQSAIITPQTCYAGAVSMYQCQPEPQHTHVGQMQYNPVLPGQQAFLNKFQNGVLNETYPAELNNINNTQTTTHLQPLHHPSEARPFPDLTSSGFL
Chain of Peroxisome proliferator-activated receptor delta (Homo sapiens) (Q03181 whole entry, looked up): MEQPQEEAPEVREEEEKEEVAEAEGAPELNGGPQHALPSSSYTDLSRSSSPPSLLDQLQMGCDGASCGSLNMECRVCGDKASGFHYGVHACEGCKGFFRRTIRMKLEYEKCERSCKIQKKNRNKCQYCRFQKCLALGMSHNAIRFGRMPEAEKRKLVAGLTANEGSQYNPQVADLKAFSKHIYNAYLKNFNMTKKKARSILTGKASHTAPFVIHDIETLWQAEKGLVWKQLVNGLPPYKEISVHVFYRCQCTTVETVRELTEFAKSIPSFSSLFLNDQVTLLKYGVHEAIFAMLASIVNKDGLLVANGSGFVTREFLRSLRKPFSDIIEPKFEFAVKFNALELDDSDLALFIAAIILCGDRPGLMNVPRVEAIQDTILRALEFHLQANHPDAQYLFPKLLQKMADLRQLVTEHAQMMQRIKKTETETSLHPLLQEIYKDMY
Chain of Peroxisome proliferator-activated receptor gamma (Homo sapiens) (P37231 whole entry, looked up): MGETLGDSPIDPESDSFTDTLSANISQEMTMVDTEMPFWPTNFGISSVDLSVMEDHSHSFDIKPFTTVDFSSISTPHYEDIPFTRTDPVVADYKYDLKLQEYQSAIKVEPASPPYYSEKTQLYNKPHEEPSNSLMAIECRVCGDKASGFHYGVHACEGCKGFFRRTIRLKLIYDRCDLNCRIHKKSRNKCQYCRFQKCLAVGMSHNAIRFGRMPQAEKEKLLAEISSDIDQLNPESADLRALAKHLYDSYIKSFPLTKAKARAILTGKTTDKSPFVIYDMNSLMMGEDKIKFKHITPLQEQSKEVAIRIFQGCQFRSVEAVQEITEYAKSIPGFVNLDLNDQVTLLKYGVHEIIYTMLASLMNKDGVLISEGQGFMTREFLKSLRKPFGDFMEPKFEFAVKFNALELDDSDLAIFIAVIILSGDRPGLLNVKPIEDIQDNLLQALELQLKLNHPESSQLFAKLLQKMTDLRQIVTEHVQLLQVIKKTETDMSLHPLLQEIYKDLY
Chain of Vitamin D3 receptor (Homo sapiens) (P11473 whole entry, looked up): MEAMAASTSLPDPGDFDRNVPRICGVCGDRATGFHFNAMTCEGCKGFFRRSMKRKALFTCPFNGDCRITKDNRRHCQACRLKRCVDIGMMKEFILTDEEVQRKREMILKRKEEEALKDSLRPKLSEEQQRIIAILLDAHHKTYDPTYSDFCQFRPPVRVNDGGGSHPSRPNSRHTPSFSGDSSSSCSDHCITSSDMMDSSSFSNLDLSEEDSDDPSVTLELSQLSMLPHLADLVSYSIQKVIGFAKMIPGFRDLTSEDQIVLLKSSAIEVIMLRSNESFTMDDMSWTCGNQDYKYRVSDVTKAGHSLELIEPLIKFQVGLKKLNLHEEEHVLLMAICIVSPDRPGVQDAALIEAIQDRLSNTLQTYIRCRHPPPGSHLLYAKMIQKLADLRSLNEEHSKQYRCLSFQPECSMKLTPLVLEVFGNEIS

Consider `CC1CCC(C(C)C)C(O)C1` (stereo not drawn), for which the Potency entry in test [1], in [2], in test [6], in [12], in test [14] and in test [16] was “inactive” in each case. Moreover, the outcome in [3], in test [4], in test [5], in [7], in [8] and in test [9] was inactive. In addition, the compound was called inactive in test [10], in test [11], in test [13], in test [15], in [17] and in test [18].
On to `Cc1cccnc1`, for which the Potency result in test [1], in test [2], in test [6], in test [19], in test [14] and in test [16] was “inactive” each time. In addition, the call in test [3], in test [4], in [5], in test [7], in test [8] and in test [9] was inactive. Further, the result in [17] and in test [18] was inactive.
With `C[Si](O[Si](C)(C)C)O[Si](C)(C)C`, the Potency result in test [1], in test [2], in test [6], in [19], in test [12] and in test [14] was “inactive” each time. Further, the result in test [3], in [4], in test [5], in test [7], in test [8] and in test [9] was inactive. Moreover, the compound was called inactive in test [10], in [11], in [13], in test [15], in test [17] and in test [18].
With `CCCCCCCCCCCCCCO`, the Potency entry in test [1], in test [2], in test [6], in [19], in test [14] and in test [16] was “inactive” each time. In addition, the outcome in [3], in test [4], in [5], in test [7], in test [8] and in test [9] was inactive. The compound was classed as inactive in [11], in [17] and in test [18].
As for `CCCCCCCCCCCCc1ccccc1`, the Potency entry in test [1], in test [2], in test [6], in test [19], in [12] and in test [14] was “inactive” throughout. For the same compound, the Potency entry in [16] is “inactive”. Also, the compound was called inactive in [3], in [4], in [5], in test [7], in [8] and in [9]. The outcome in [10], in test [13], in test [15], in [17] and in test [18] was inactive.
For `CN(C)CCCN`, the Potency result in [1], in test [2], in test [6], in test [19], in [12] and in [14] was “inactive” in each case. Besides, the Potency entry in [16] is “inactive”. Also, the call in [3], in test [4], in test [5], in test [7], in test [8] and in test [9] was inactive. The outcome in test [10], in [11], in test [13], in test [15], in test [17] and in test [18] was inactive.
On to `C#CCN(C)Cc1ccccc1`, for which the Potency result in test [1], in [2], in test [6], in test [19], in test [12] and in test [14] was “inactive” in each case. Further, the compound was called inactive in test [3], in test [4], in test [5], in [7], in test [8] and in test [9]. Besides, the result in test [10] and in test [11] was inactive.
Regarding `O=C(O)c1cc(=O)c2c(OCC(O)COc3cccc4oc(C(=O)O)cc(=O)c34)cccc2o1`, the Potency result in test [1], in [2], in test [6], in [19], in test [12] and in test [14] was “inactive” in each case. Further, the outcome in test [3], in [4], in [5], in test [7], in test [8] and in [9] was inactive. In [10], the compound was called inactive.
In the case of `C#C[C@]1(O)CC[C@H]2[C@@H]3CCC4=CC(=O)CC[C@@H]4[C@H]3CC[C@@]21C`, the Potency entry in test [1], in test [2], in [19], in test [12], in test [14] and in test [16] was “inactive” in each case. Moreover, the outcome in test [3], in test [4], in test [5], in [7], in test [8] and in [9] was inactive. For the same compound, the call in [10] was inactive. The Potency in [6] is 24.3 µM (active).
